HNF4A DNA FP: change in binding of human HNF4A to DNA, primary screen, biochemical, fluorescence polarization, FITC-DNA; Hepatocyte nuclear factor 4-alpha (Homo sapiens), P41235; AID 1224865, 2016; 360,000 compounds, 0.3% hits; 1 h; activity change, % at 10 µM; in the data active = activity change above about 30%, passing the limit was not always enough
Fh CTSL1 inh: Fasciola hepatica cathepsin L1 inhibitors, primary screen, counter-screen for PFM18AAP inhibitor project, biochemical, QFRET, fluorogenic peptide substrate; inhibition, % at 5.96 µM; AID 1906, 2009; recombinant F. hepatica cathepsin L1, Z-Leu-Arg-MCA fluorescence; 300,000 compounds, 0.49% hits;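 active = inhibition above the mean of all tested compounds plus 3 SD, set per screening campaign, cut at about 17% in these data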
Rpn11 inh: Rpn11 (PSMD14) deubiquitinase inhibitors, primary screen, biochemical, fluorescence polarization, uHTS; 26S proteasome non-ATPase regulatory subunit 14 (Homo sapiens), O00487; human 26S proteasome, Ub4-pepOG fluorescence polarization; 20S core pre-blocked with epoxomicin; inhibition, % at 20 µM; 360,000 compounds, 0.59% hits; AID 588493, 2011;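 active = inhibition at 20 µM, scaled to each plate's controls, above about 33%, limit read from the data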
PHOSPHO1 block: PubChem AID 1565. Phosphoethanolamine/phosphocholine phosphatase (Homo sapiens), Q8TCT1. recombinant PHOSPHO1, absorbance phosphatase assay. inhibition, % at 13.3 µM. 290,000 compounds, 1.1% hits; in the data active = inhibition above about 60%
TPT1 inhibitor: Candida albicans TPT1 enzyme inhibitors, primary screen, biochemical, fluorescence polarization; tRNA 2'-phosphotransferase TPT1 (Candida albicans SC5314); recombinant caTPT1, FP RNA substrate dephosphorylation; inhibition, % at 5 µM; 300,000 compounds, 0.81% hits; AID 1962, 2009;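 active = inhibition above the mean of all tested compounds plus 3 SD, set per screening campaign, cut at about 24% in these data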
CendR NRP1 mod: modulators of CendR peptide binding to NRP-1, primary screen, biochemical, fluorescence polarization, uHTS | Neuropilin-1 (Homo sapiens), O14786 | FAM-RPARPAR peptide binding to NRP-1 | inhibition, % at 25 µM | 360,000 compounds, 0.85% hits;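 active = inhibition or corrected inhibition above about 18%, plus a signal ratio from 0.5 to 1.5, limit read from the data, passing the limit was not always enough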
Target sequence (O14786 whole entry, looked up): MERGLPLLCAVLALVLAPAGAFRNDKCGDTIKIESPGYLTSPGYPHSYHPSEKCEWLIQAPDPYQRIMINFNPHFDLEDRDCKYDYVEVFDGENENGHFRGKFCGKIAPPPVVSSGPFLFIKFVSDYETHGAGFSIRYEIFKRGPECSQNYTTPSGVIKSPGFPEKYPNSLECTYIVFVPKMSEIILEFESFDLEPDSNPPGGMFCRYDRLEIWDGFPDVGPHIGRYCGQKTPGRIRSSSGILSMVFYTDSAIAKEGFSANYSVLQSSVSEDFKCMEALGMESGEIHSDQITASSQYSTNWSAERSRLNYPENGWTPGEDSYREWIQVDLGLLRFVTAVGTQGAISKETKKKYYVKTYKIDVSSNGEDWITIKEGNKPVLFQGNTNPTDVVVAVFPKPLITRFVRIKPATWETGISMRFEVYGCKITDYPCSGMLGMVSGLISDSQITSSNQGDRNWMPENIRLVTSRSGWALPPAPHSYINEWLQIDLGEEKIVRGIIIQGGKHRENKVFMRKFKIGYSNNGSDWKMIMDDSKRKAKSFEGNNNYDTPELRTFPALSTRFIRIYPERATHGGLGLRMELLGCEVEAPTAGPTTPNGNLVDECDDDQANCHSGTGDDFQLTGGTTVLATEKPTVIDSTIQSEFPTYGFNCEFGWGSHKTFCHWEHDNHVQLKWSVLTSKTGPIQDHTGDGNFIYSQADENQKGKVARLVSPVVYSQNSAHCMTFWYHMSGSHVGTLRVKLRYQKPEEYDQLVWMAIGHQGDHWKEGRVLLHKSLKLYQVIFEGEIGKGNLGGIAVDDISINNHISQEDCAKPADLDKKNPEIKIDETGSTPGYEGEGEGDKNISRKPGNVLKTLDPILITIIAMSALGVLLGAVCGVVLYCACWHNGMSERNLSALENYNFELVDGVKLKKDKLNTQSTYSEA
Large screens that a line does not name were inactive. An excerpt weighted towards active compounds, which were near 3.3% of everything screened.

O=C1C(Cl)=C(N2CCOCC2)C(=O)N1c1cccc(C(F)(F)F)c1	Fh CTSL1 inh 23
Cn1cnc(S(=O)(=O)NC2CCN(Cc3ccccc3)CC2)c1	none
Cc1ccc(C)c(-n2c(SCC(=O)N3CCC(C(=O)O)CC3)nnc2-c2cccc(Cl)c2)c1	CendR NRP1 mod 27
COc1cc(/C=C2/S/C(=N/S(=O)(=O)c3ccccc3)NC2=O)c([N+](=O)[O-])cc1OC	PHOSPHO1 block 71.3
CC(CCc1ccccc1)NC(=O)c1ccc(Cl)nc1 (centres undefined)	Fh CTSL1 inh 17
O=C(Nc1cccc2c1C(=O)NC2=O)c1ccc(N2C(=O)CCC2=O)cc1	Fh CTSL1 inh 42.4
CCCN(CCC)C(=O)Cn1c(=O)c2ccccc2n2c(=S)sc(-c3ccccc3C)c12	none
Cc1nn(-c2ccccc2)c(N)c1C(c1ccc(C(C)C)cc1)c1c(C)nn(-c2ccccc2)c1N	none
CN1C(=O)CC2(C)C1=CCc1scnc12 (centres undefined)	CendR NRP1 mod 19 (no result: Fh CTSL1 inh, PHOSPHO1 block, TPT1 inhibitor)
Cc1cccc(COc2ccc(/C=N/NC(=O)c3nnn(-c4nonc4N)c3C)cc2)c1	none
COc1cc(NS(=O)(=O)c2ccc(NC(=O)CCC(=O)O)cc2)nc(OC)n1	none
CCCC(C)NC(=S)NC(=O)c1cc(S(=O)(=O)N2CCOCC2)ccc1C (centres undefined)	none
Cc1ccc(-c2csc3n[nH]c(=S)n23)cc1	PHOSPHO1 block 95
NC(=O)Nc1ccc(Oc2c(F)c(F)c(F)c(F)c2F)cc1	CendR NRP1 mod 39.7
CC1SCC(=O)N(CC(=O)NCc2ccccc2)C1=O (centres undefined)	none
CCN1CCc2c(sc(NC(=O)Cc3ccccc3)c2C(N)=O)C1	none
CCOc1ccc(C2NC(=O)NC(c3ccccc3)=C2C(C)=O)cc1OC (centres undefined)	none
CN1C(C(=O)Nc2ccc(OC(F)(F)F)cc2)=CC(c2cccs2)=NS1(=O)=O	none
COc1ccc(C(=O)N[C@H]2CCCCNC2=O)cc1OC1CCN(C(C)C)CC1	none
COc1ccc(N2CCN(C(=O)c3ccc(NC(=O)C4=CSCCO4)cc3)CC2)cc1	CendR NRP1 mod 36
Cc1ccc(N2C(=O)CSCC2=O)cc1	none
O=C(O)C1=C[C@@H](c2ccc(C(F)(F)F)cc2)C[C@@H](OCCCCO)O1	CendR NRP1 mod 28 (no result: PHOSPHO1 block)
CCCN1Cc2cccc(C(N)=O)c2C1=O	CendR NRP1 mod 49
N#Cc1c(Cl)nc(SCc2ccccc2)nc1-c1ccccc1	PHOSPHO1 block 96 (no result: HNF4A DNA FP, Rpn11 inh, CendR NRP1 mod)
O=C(O)c1ccccc1SCC(=O)N1CCOCC1	none
OC(CCc1ccncc1)COc1ccccc1 (centres undefined)	CendR NRP1 mod 20.5 (no result: PHOSPHO1 block)
COc1cccc(-c2noc(C(C)n3nc(C)c([N+](=O)[O-])c3C)n2)c1 (centres undefined)	Fh CTSL1 inh 18
COc1cc(OC)c(OC)cc1/C=C1/Cc2ccccc2C1=O	none
Cc1ccc(OCCCC(=O)NNC(=O)c2ccncc2)cc1	none (no result: PHOSPHO1 block)
CCOC(=O)C1CCN(C(c2cc3ccc(C)c(C)c3[nH]c2=O)c2nnnn2C2CCCCC2)CC1 (centres undefined)	Rpn11 inh 31, PHOSPHO1 block 86
c1ccc(-c2cc(N3CCOCC3)nc3ccccc23)cc1	none
CC1(C)C(CC(=O)O)CC1C(=O)O (centres undefined)	CendR NRP1 mod 24 (no result: Fh CTSL1 inh, PHOSPHO1 block, TPT1 inhibitor)
CCN(CC(=O)NCc1ccc(F)cc1)C(=O)c1ccc(C(=O)c2ccccc2)cc1	none
CC(C)(C)N(Cc1ccccc1)C(=O)CN1C(=O)c2ccccc2S1(=O)=O	none (no result: Fh CTSL1 inh, PHOSPHO1 block, TPT1 inhibitor)
COc1ccc(-c2csc(NCc3ccco3)n2)cc1C	CendR NRP1 mod 23
Cc1ccc(/C=C2\SC(=S)N(CCCC(=O)Nc3ccccn3)C2=O)cc1	none
CCCNC(=O)c1ccccc1NC(=O)c1cccc(-n2cnnn2)c1	none (no result: Fh CTSL1 inh, PHOSPHO1 block, TPT1 inhibitor)
CC(C)(/C=N/O)N(O)C=C1C=CC(=O)C=C1	none
NC(=O)c1oc2ccccc2c1NC(=O)c1ccc([N+](=O)[O-])o1	Fh CTSL1 inh 26
C(=C\c1ccccc1)/CSc1nnc(-c2ccccc2)n1Cc1ccco1	PHOSPHO1 block 80.1
COc1cc(NS(=O)(=O)c2ccc(C)c(C)c2)c(OC)cc1Cl	CendR NRP1 mod 27
Cc1cccc(NC(=S)NNC(=O)c2ccc(Br)o2)c1	PHOSPHO1 block 88
CC(=O)c1ccc(-n2c(-c3cc(-c4ccsc4)n[nH]3)n[nH]c2=S)cc1	PHOSPHO1 block 64.7
O=C1c2cccc(NCCNCCO)c2C(=O)c2cccc(NCCNCCO)c21	none (no result: Fh CTSL1 inh, PHOSPHO1 block, TPT1 inhibitor)
CN=Cc1nc(-c2ccccc2)oc1O	none
Cc1nc2cc(NC(=O)CCS(=O)(=O)c3ccccc3)ccc2s1	none
O=C(c1ccc(Cl)cc1)c1cnc(-c2ccccc2)s1	none (no result: Fh CTSL1 inh, TPT1 inhibitor)
C=CCN(CC=C)CC(O)CN(c1cc([N+](=O)[O-])ccc1OC)S(=O)(=O)c1ccccc1 (centres undefined)	none
Cn1nnnc1Sc1ncnc2scc(-c3ccc(F)cc3)c12	Rpn11 inh 49
CC(C)N(C(=O)Cn1cc(S(=O)(=O)CC(=O)NCCc2ccccc2)c2ccccc21)C(C)C	none (no result: Fh CTSL1 inh, PHOSPHO1 block, TPT1 inhibitor)
OCCN1CCN(C(c2cccs2)c2ccc3cccnc3c2O)CC1 (centres undefined)	PHOSPHO1 block 104.8 (no result: HNF4A DNA FP, Fh CTSL1 inh, Rpn11 inh, TPT1 inhibitor, CendR NRP1 mod)
Cc1ccc(-c2c(C(=O)Nc3ccccc3C)c(C)[nH]c(=S)c2C#N)o1	none
COc1ccc(-n2nc3c(N)n[nH]c3cc2=O)cc1	CendR NRP1 mod 29
Cc1occc1C(=O)Nc1ccccc1C(=O)O	none
Cc1ccc(-n2c(-c3ccc(Cl)cc3)n[nH]c2=S)c(C)c1	none
CC(C)[C@H](NS(=O)(=O)c1ccccc1)C(=O)OCC(=O)Nc1ccc2c(c1)OCO2	none
O=CN1CCCN(C(=O)CC2C(=O)NCCN2Cc2cccc(Oc3ccccc3)c2)CC1 (centres undefined)	none
CCC(=O)Oc1oc(-c2ccccc2)nc1C=Nc1ccccc1OC	Fh CTSL1 inh 25
Nn1c(SCc2ccc(Br)cc2)nnc1-c1ccncc1	none
Cn1c(Cc2c[nH]c3ccccc23)n[nH]c1=S	PHOSPHO1 block 89
CC1CCN(C(=O)Cn2cc(S(=O)(=O)CC(=O)N3CCOCC3)c3ccccc32)CC1	none
CCOCc1cc(CN2CCC(n3nccc3NC(=O)C3CC3)CC2)ccc1OC	none (no result: Fh CTSL1 inh, PHOSPHO1 block, TPT1 inhibitor)

Compound activity: PubChem BioAssay, several laboratories
